Laboratory results reported in ChEMBL document CHEMBL3433997, “St. Jude Leishmania screening dataset” (2016).

Assays:
Type in all cases: functional
[1] = molecular target: Solute carrier family 2, facilitated glucose transporter member 1 (Homo sapiens) (UniProt P11166); experiment: ST_JUDE_LEISH: Cytotoxicity at 2uM final concentration against transgenic Leishmania Mexicana promastigotes LmGLUT1 that are glucose transport deficient and complemented with the human glucose transporter GLUT1. Activity is measured by DNA content using SYBR green in vitro
[2] = molecular target: Hexose transporter 1 (Plasmodium falciparum) (UniProt O97467); experiment: ST_JUDE_LEISH: Cytotoxicity at 2uM final concentration against transgenic Leishmania Mexicana promastigotes LmPfHT that are glucose transport deficient and complemented with the Plasmodium falciparum hexose transporter. Activity is measured by DNA content using SYBR green in vitro
[3] = molecular target: Glucose transporter (Leishmania mexicana) (UniProt O61059); experiment: ST_JUDE_LEISH: Cytotoxicity at 2uM final concentration against transgenic Leishmania Mexicana promastigotes LmGT2 that are glucose transport deficient and complemented with the L. Mexicana glucose transporter 2. Activity is measured by DNA content using SYBR green in vitro

Solute carrier family 2, facilitated glucose transporter member 1 (Homo sapiens), sequence (P11166 whole entry): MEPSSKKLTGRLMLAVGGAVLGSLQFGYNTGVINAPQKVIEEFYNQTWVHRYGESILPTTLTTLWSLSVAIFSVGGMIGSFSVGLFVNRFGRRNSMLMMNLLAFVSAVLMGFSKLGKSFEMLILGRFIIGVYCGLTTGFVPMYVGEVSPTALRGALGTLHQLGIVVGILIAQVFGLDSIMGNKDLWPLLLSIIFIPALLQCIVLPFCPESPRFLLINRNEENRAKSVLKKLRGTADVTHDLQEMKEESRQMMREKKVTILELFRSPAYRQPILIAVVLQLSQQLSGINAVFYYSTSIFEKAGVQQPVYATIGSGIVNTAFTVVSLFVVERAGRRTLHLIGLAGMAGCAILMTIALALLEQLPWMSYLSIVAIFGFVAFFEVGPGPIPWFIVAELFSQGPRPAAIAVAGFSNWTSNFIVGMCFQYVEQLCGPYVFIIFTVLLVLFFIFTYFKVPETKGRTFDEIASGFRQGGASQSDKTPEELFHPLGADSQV

| Structure (SMILES) | inhibition [1] | inhibition [2] | inhibition [3] |
| --- | --- | --- | --- |
| Oc1ccccc1Nc1nc(NCc2ccco2)c2ccccc2n1 | 15.3% | 13.6% | 4.56% |
| CC(C)(C)c1ccc(NC(=O)c2ccc(CN3CCCN(Cc4cccc(Cl)c4)CC3)cc2)cc1 | 4.39% | 2.95% | 1.91% |
| CC1(C)N=C(N)N=C(N)N1c1ccccc1 | 3.26% | 3.47% | 1.32% |
| CCn1c(-c2nonc2N)nc2c(-c3cccc(NC(=O)Nc4ccccc4Cl)c3)ncc(OCCCN)c21 | -1.06% | -1.1% | -0.34% |
| Oc1cc(-c2nc(-c3ccccc3)[nH]c2-c2ccncc2)ccc1Cl | 4.1% | 1.67% | 1.44% |
| CN(C)CCCOc1ccc(CCNCc2cccc(Oc3ccc(Cl)cc3)c2)cc1 | 14% | 16.4% | 13.7% |
| Cc1nc(-c2cccc(C(=O)NC3CCC(CCN4CCc5ccc(-c6cccnc6)cc5CC4)CC3)c2)no1 (stereo unspecified) | 11.5% | 2.55% | 4.24% |
| CCc1c(C)nc(-n2nc(C)cc2NC(=O)c2cccc3ccccc23)[nH]c1=O | -3.49% | -1.41% | 3.73% |
| O=C(/C=C/c1ccc(Cl)c(Cl)c1)N1CCC(C(O)CN2CCC(c3c[nH]c4ccccc34)CC2)CC1 (stereo unspecified) | 2.18% | 1.82% | 0.09% |
| CCn1cc(C=C2Oc3c(ccc(O)c3CN3CCCCC3)C2=O)c2ccccc21 | 5.49% | 4.09% | 3.27% |
| C=C[C@]1(C)C[C@@H](OC(=O)CSC2CN3CCC2C3)[C@@]2(C)C3C(=O)CC[C@@]3(CC[C@H]2C)[C@@H](C)[C@@H]1O (stereo partly specified) | 72.8% | 73.2% | 59% |
| CC(C)C[C@@H](/C=N/N1CC(=O)NC1=O)NC(=O)[C@H](CC(C)C)NC(=O)c1ccc(OCCN2CCOCC2)cc1 | -0.34% | 2.99% | 1.11% |
